For orientation: inhibition means the relative decrease from the control value, in per cent.

A short description of test [1]: antimalarial activity against Dd2 strain (AID 2302;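 active = growth inhibition above 50% at the single 2 µM test dose, taken to imply half-maximal potency below 2 µM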;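 also: 0% = DMSO untreated growth and 100% = chloroquine plus artemisinin killed control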). To be noted: P. falciparum Dd2 in RBCs, LDH growth readout, 72 h; at 2 µM; stronger effect = higher value.
The nature of test [2]: HepG2 cytotoxicity, primary screen, cytotoxicity control for P. falciparum antimalarial project, cell-based, ATP luminescence (AID 2303;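 active = inhibition above 50%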;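 also: 0% = DMSO wells and 100% = digitonin-killed cells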). To be noted: HepG2 viability, 24-48 h, at 10 µM, stronger effect = higher value.
The target of test [3] is L-lactate dehydrogenase (Plasmodium falciparum (isolate CDC / Honduras)) (UniProt Q27743). The experiment in a line: PfLDH activity inhibition – cell lysate, 3D7 strain, counter-screen for P. falciparum growth inhibition project (AID 2304).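 Also: 0% = vehicle and 100% = reference inhibitor.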 To be noted: P. falciparum 3D7 crude extract, LDH APAD/NBT absorbance; at 2 µM; stronger effect = higher value. Background: Counterscreens check selectivity or assay interference.

A short description of test [4]: inhibition of 3D7 malaria parasite growth – strain 3D7 (AID 2306).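 Also: 0% = DMSO wells and 100% = chloroquine plus artemisinin control wells.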 To be noted: P. falciparum 3D7 erythrocytic growth, LDH absorbance, 72 h; at 2 µM; stronger effect = higher value.
In test [5] the target is Calcium-dependent protein kinase 1 (Plasmodium falciparum (isolate 3D7)) (UniProt P62344). Put plainly: PfCDPK1 kinase inhibitors, biochemical, TCAMS library (AID 1159585; cut-off not given, nearly all actives have IC50 up to about 0.98 µM;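 also: inhibitors leave more ATP so luminescence rises with inhibition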). To be noted: recombinant PfCDPK1, Kinase-Glo ATP depletion luminescence. For orientation: Kinase-Glo reads ATP consumption through a luciferase reaction.
The target of test [6] is Plasmodium falciparum protein kinase 6 (PK6, PF3D7_1337100) (UniProt Q8IDW1). Put plainly: PfPK6 kinase inhibitors, biochemical, TCAMS library (AID 1159586). The settings on record: recombinant PfPK6, Kinase-Glo ATP depletion luminescence.
Test [7] has as its target Protein kinase 7 (PK7), Plasmodium falciparum 3D7 (PF3D7_0213400) (UniProt Q7YTF7). The experiment in a line: inhibition of Plasmodium PK7 catalytic activity – biochemical, TCAMS antimalarial set, Kinase-Glo luminescence (AID 1159587). To be noted: recombinant PfPK7, Kinase-Glo ATP depletion luminescence.
Test [8] deals with Calcium-dependent protein kinase 4 (Plasmodium falciparum (isolate 3D7)) (UniProt Q8IBS5). The experiment in a line: PfCDPK4 kinase inhibitors, biochemical, TCAMS library (AID 1159588; cut-off not given, nearly all actives have IC50 up to about 0.91 µM). The settings on record: recombinant PfCDPK4, Kinase-Glo ATP depletion luminescence.

Values without a mark were called inactive. For part of these data: Results with a measured potency or affinity are listed apart. Active and inactive are the calls of the source. Unless noted, no rule for the calls is given here.

Chain of Protein kinase 7 (PK7), Plasmodium falciparum 3D7 (PF3D7_0213400) (Q7YTF7 1-343): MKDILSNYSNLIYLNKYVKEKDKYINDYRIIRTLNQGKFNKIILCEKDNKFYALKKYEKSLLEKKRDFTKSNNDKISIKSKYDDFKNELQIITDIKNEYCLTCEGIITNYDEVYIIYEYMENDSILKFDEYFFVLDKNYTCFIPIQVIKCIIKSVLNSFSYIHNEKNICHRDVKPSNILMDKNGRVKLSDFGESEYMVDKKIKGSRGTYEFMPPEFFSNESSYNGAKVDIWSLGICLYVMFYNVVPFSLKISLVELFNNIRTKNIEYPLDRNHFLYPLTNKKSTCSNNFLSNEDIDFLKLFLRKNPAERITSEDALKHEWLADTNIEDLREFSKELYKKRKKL
Chain of Calcium-dependent protein kinase 1 (Plasmodium falciparum (isolate 3D7)) (P62344 whole entry, looked up): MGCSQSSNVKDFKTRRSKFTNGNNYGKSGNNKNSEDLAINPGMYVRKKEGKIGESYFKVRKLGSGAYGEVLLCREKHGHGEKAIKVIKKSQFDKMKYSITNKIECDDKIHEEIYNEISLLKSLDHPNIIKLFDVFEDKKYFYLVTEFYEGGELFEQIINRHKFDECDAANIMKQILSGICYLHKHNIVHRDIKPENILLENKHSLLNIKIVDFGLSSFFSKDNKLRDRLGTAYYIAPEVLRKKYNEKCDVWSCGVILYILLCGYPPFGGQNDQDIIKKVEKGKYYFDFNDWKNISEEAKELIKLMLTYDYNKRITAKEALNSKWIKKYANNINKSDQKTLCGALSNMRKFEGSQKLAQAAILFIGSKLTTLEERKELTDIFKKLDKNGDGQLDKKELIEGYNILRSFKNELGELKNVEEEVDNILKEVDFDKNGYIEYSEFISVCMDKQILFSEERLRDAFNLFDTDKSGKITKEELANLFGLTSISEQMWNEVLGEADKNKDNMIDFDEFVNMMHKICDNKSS
Chain of Plasmodium falciparum protein kinase 6 (PK6, PF3D7_1337100) (Q8IDW1 1-305): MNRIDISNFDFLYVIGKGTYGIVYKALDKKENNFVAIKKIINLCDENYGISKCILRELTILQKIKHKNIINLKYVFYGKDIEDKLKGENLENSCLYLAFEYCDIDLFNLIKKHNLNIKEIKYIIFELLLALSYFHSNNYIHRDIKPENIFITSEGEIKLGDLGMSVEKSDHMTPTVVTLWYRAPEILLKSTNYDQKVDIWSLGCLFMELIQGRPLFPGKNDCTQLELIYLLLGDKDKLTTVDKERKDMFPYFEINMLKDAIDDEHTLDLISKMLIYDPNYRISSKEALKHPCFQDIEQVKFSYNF
Chain of Calcium-dependent protein kinase 4 (Plasmodium falciparum (isolate 3D7)) (Q8IBS5 whole entry, looked up): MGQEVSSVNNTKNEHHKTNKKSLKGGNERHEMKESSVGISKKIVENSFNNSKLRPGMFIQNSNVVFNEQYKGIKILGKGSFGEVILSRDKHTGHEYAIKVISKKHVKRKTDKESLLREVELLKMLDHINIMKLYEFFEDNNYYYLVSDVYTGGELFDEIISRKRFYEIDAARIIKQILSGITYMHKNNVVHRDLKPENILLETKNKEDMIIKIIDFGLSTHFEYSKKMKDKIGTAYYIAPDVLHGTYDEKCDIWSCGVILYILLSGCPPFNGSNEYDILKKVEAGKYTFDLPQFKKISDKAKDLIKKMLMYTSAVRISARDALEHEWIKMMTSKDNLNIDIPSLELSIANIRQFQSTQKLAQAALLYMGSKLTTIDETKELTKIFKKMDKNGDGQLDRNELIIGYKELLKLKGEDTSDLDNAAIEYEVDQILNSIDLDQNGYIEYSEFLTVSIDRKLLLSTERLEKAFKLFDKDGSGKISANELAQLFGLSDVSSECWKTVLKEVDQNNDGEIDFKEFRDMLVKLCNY
Chain of L-lactate dehydrogenase (Plasmodium falciparum (isolate CDC / Honduras)) (Q27743 whole entry, looked up): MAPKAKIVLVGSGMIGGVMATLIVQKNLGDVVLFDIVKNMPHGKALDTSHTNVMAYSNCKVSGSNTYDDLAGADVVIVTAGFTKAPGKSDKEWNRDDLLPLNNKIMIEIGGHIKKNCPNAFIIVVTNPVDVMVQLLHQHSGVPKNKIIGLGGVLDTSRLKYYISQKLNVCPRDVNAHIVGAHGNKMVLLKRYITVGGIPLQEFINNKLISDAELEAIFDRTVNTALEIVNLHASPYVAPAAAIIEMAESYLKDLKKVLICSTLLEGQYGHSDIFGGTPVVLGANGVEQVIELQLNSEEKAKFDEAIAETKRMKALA

On to `CCOc1cc(NCCSCc2nc[nH]c2C)nc2ccccc12`, for which the growth inhibition in test [1] is 10%; in test [4], 92% (active). Further, the results for the inhibition in test [2] and in test [3] were 4% and 1%, respectively. Moreover, the result in test [5], in test [6], in test [7] and in test [8] was inactive.
As for `Cc1[nH]c(C)c(-c2ccc(-c3ccc(C(F)F)cc3)nc2)c(=O)c1Cl`, the growth inhibition in test [1] was 96% (active); in test [4], 97% (active). For the same compound, the inhibition in test [2] is 0%; in test [3], -2%. Moreover, the result in test [5], in test [6], in test [7] and in test [8] was inactive.
For the compound `O=C(NCc1ccc(Cl)c(Cl)c1)c1ccc(-c2nc3ccc(Cl)cc3[nH]2)cc1`, the growth inhibition is 22% in test [1] and 96% (active) in test [4]. Also, the inhibition is 20% in test [2] and -6% in test [3]. The result in test [5], in test [6], in test [7] and in test [8] was inactive.
Turning to `COc1c(Br)cc(Br)cc1-c1ccc(CN2C3CCCC2CCC3)[nH]1`, the growth inhibition in test [1] was 83% (active); in test [4], 88% (active). Besides, the inhibition in test [2] was 42%; in test [3], 3%. Moreover, the outcome in test [5], in test [6], in test [7] and in test [8] was inactive.
`COc1ccc(NC(=O)CCNc2cc(C)nc(NCCc3ccccc3)n2)cc1`: the growth inhibition in test [1] is 0%; in test [4] it was 85% (active). For the same compound, the values for the inhibition in test [2] and in test [3] were 3% and -2%, respectively. Besides, the result in test [5], in test [6], in test [7] and in test [8] was inactive.
On to `COc1ccc2nc3cc(Cl)ccc3c(Nc3ccc(O)c(CNC(C)C)c3)c2c1`, for which the values for the growth inhibition in test [1] and in test [4] were 100% (active) and 102% (active), respectively. Further, the figures for the inhibition in test [2] and in test [3] were 5% and -1%, respectively. In addition, the result in test [5], in test [6], in test [7] and in test [8] was inactive.
`CN1CCN(C(=O)CN2CCC3(CCC2=O)NC(=O)c2ccccc2O3)CC1` (stereo not drawn): the results for the growth inhibition in test [1] and in test [4] were 98% (active) and 99% (active), respectively. Besides, the figures for the inhibition in test [2] and in test [3] were -7% and 2%, respectively. Further, the outcome in test [5], in test [6], in test [7] and in test [8] was inactive.
As for `O=S(=O)(c1ccc(NC(=S)NN=Cc2ccccn2)cc1)N1CCCCC1`, the figures for the growth inhibition in test [1] and in test [4] were 56% (active) and 98% (active), respectively. Further, the inhibition in test [2] was 43%; in test [3], -5%. In addition, the result in test [5], in test [6], in test [7] and in test [8] was inactive.
`O=c1cc(NCCCNC(CNCCc2ccccc2)c2cc(Br)cc(Br)c2)[nH]c2ccccc12` (stereo not drawn): the growth inhibition in test [1] is 53% (active); in test [4] it was 93% (active). The inhibition was -2% in test [2] and 1% in test [3]. The result in test [5], in test [6], in test [7] and in test [8] was inactive.
For the compound `O=C(CSc1nn(-c2ccccc2)c(=S)s1)c1c[nH]c2ccccc12`, the growth inhibition is 68% (active) in test [1] and 93% (active) in test [4]. The inhibition in test [2] is -7%; in test [3] it was -1%. The outcome in test [5], in test [6], in test [7] and in test [8] was inactive.
Consider `COc1ccc(CC2(c3ccc(F)cc3)N=C(N)N(CCCc3cccnc3)C2=O)cc1` (stereo not drawn), for which the growth inhibition in test [1] is 97% (active); in test [4] it was 98% (active). In addition, the results for the inhibition in test [2] and in test [3] were 12% and 0%, respectively. The outcome in test [5], in test [6], in test [7] and in test [8] was inactive.
For `O=C(C1COc2ccccc2O1)N(CCCn1ccnc1)Cc1csc(-c2ccc(CNCc3ccccc3)cc2)n1` (stereo not drawn), the growth inhibition in test [1] is 18%; in test [4] it was 100% (active). Further, the figures for the inhibition in test [2] and in test [3] were 15% and -1%, respectively. In addition, the result in test [5], in test [6], in test [7] and in test [8] was inactive.
`COC(=O)c1cccc(CNCc2ccc(-c3ccc(-c4nc5ccc(F)cc5[nH]4)cc3)cc2)c1`: the growth inhibition is 95% (active) in test [1] and 100% (active) in test [4]. In addition, the inhibition in test [2] is 8%; in test [3], 2%. The result in test [5], in test [6], in test [7] and in test [8] was inactive.
Regarding `NC(=O)c1cccc(CNCc2ccc(-c3cccc(-c4nc5ccccc5[nH]4)c3)cc2)c1`, the results for the growth inhibition in test [1] and in test [4] were 94% (active) and 101% (active), respectively. For the same compound, the inhibition is 29% in test [2] and 3% in test [3]. For the same compound, the result in test [5], in test [6], in test [7] and in test [8] was inactive.
Consider `CCSc1ccc(C)cc1CON1C(N)=NC(N)=NC1(C)C`, for which the growth inhibition was 96% (active) in test [1] and 94% (active) in test [4]. The results for the inhibition in test [2] and in test [3] were 66% (active) and 0%, respectively. Further, the outcome in test [5], in test [6], in test [7] and in test [8] was inactive.
Consider `CC(=O)Nc1ccc(CN2CCCN(c3cc(NC(=O)c4cccc(C)c4)ccn3)CC2)cc1`, for which the values for the growth inhibition in test [1] and in test [4] were 10% and 92% (active), respectively. The inhibition in test [2] is -2%; in test [3], -1%. Also, the outcome in test [5], in test [6], in test [7] and in test [8] was inactive.
For `CCn1c(-c2nonc2N)nc2c(Cl)ncc(O[C@H](CCN)c3ccccc3F)c21`, the growth inhibition was 88% (active) in test [1] and 96% (active) in test [4]. The inhibition was 15% in test [2] and -2% in test [3]. For the same compound, the outcome in test [5], in test [6], in test [7] and in test [8] was inactive.
For the compound `Cc1cc(NN=Cc2ccccc2F)c2ccccc2n1`, the values for the growth inhibition in test [1] and in test [4] were 81% (active) and 101% (active), respectively. Moreover, the inhibition was 14% in test [2] and 1% in test [3]. Further, the outcome in test [5], in test [6], in test [7] and in test [8] was inactive.
For `O=C(OCc1ccccn1)c1nc2ccccc2[nH]1`, the results for the growth inhibition in test [1] and in test [4] were 97% (active) and 92% (active), respectively. In addition, the inhibition in test [2] is 63% (active); in test [3], -2%. In addition, the result in test [5], in test [6], in test [7] and in test [8] was inactive.
For `Cc1cc(N(CCO)CCCN2CCCCC2)nc(Nc2ccc(Cl)cc2)n1`, the values for the growth inhibition in test [1] and in test [4] were 18% and 100% (active), respectively. The inhibition was 12% in test [2] and -9% in test [3]. The result in test [5], in test [6], in test [7] and in test [8] was inactive.
For `CCOc1ccccc1NC(=O)Nc1ccc2c(c1)CCN(C1CCC1)CC2`, the growth inhibition is 2% in test [1] and 88% (active) in test [4]. In addition, the inhibition is 15% in test [2] and -3% in test [3]. For the same compound, the result in test [5], in test [6], in test [7] and in test [8] was inactive.

The values are drawn from PubChem BioAssay.
